Assay results as given in PubChem BioAssay (NCI).
The panel holds about 79,000 compounds, 15% with a hit somewhere; the sample as a whole holds those more often. Activity calls are given as the source filed them. No stated cut-off is given here; in the data, active means growth inhibition above about 70%; inactive means the rest.

How the values were obtained:
[1] = NCI Yeast Anticancer Drug Screen. Data for the rad50 strain (AID 155);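 further: 0% = growth of vehicle-only cultures of the same strain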; settings: S. cerevisiae rad50 strain growth inhibition; at 50.0 µM; hits give high values
Summary of the method: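 Vehicle-treated cultures provide the reference for the growth inhibition reported for compound-exposed, repair-deficient yeast.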

[2] = NCI Yeast Anticancer Drug Screen. Data for the mec2-1 strain (AID 157); settings: S. cerevisiae mec2-1 strain, at 50.0 µM, hits give high values
Summary of the method: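 Compounds were applied to mec2-1 yeast cells. Their growth was then compared with that of vehicle-treated cultures to give growth inhibition.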

[3] = NCI Yeast Anticancer Drug Screen. Data for the sgs1 mgt1 strain (AID 161);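 further: 0% = growth of cultures given vehicle only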; settings: S. cerevisiae sgs1 mgt1 strain, at 50.0 µM, hits give high values
Summary of the method: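 Yeast cells carrying a defined DNA-repair defect were exposed to test compounds. Growth inhibition was measured relative to vehicle-treated controls.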

[4] = NCI Yeast Anticancer Drug Screen. Data for the cln2 rad14 strain (AID 165);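 further: 0% = growth equal to vehicle treated cultures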; settings: S. cerevisiae cln2 rad14 strain, at 50.0 µM, hits give high values
Summary of the method: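 Strain: cln2 rad14 yeast, altered in cell cycle control and DNA damage repair. Read-out: growth inhibition vs vehicle.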

[5] = NCI Yeast Anticancer Drug Screen. Data for the bub3 strain (AID 167); settings: S. cerevisiae bub3 mutant strain, at 50.0 µM, hits give high values
Summary of the method: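 Mutant yeast screening strain plus compound; vehicle-treated cultures serve as the 0% inhibition reference.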

[6] = NCI Yeast Anticancer Drug Screen. Data for the mlh1 rad18 strain (AID 175); settings: S. cerevisiae mlh1 rad18 strain growth inhibition; at 50.0 µM; hits give high values
Summary of the method: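 A repair-deficient yeast strain is exposed to test compound, and growth is scored relative to vehicle-treated controls.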

Measured: growth inhibition

Cc1ccc(SC(C)/C=C/NNC2=NC(c3ccccc3)C(c3ccccc3)=NN2)cc1 (stereo unspecified)
inactive: [1] 35.2% | [2] 10.2% | [3] 6.05% | [4] 30.4% | [5] 13.7% | [6] 24.1%

C=C(CC)C(=O)c1ccc(OCC(=O)O)c(Cl)c1Cl
inactive: [1] 14.7% | [2] -15.9% | [3] 16.6% | [4] 16.1% | [5] 19.8% | [6] -8.35%

Cc1ccc(NC(=S)N/C=C(\c2ccccc2)S(=O)Cc2ccccc2)c(C)c1 (stereo unspecified)
inactive: [1] 8% | [2] -22.1% | [3] -8% | [4] 15.7% | [5] 14.1% | [6] 1.8%

COc1cc(C(C)=O)cc(OCc2ccccc2)c1OC
inactive: [1] -2.85% | [2] 15.7% | [3] 18.2% | [4] -13.1% | [5] 15.4% | [6] 7.25%

CCOC(=O)c1ccc(N2C(=O)C(Cl)(c3ccccc3)C2c2ccco2)cc1 (stereo unspecified)
inactive: [1] 16.2% | [2] 9.85% | [3] -1.65% | [4] 9.1% | [5] 12.4% | [6] 10.5%

c1ccc(CSc2nn[nH]n2)cc1
inactive: [1] -5.3% | [2] -8.1% | [3] -0.8% | [4] -9.65% | [5] -2.45% | [6] -4.95%

O=C(Nc1ccc(Cl)cc1)OCc1ccco1
inactive: [1] 2.2% | [2] 24.1% | [3] 24.4% | [4] -12.4% | [5] 17.8% | [6] 16.8%

O=[N+]([O-])c1cc(C(F)(F)F)ccc1S(=O)(=O)c1ccccc1
inactive: [1] 40.4% | [2] 8.5% | [3] 8.7% | [4] 13.7% | [5] 14.1% | [6] 17.6%

CC1C(=O)N(c2ccccc2)C1c1ccccc1 (stereo unspecified)
inactive: [1] -18.6% | [2] -31.3% | [3] -11.9% | [4] -24.6% | [5] 2.95% | [6] -19.6%

CCC/C(=N/NC(N)=O)c1ccco1
inactive: [1] -2.85% | [2] -1.55% | [3] -8.15% | [4] -2.25% | [5] -1.7% | [6] -0.3%

Nc1ccc(F)c([N+](=O)[O-])c1
inactive: [1] -6.05% | [2] 0.65% | [3] -1.6% | [4] -23.6% | [5] -1.55% | [6] -1.2%

O=C1C2=C(Nc3cc(Cl)ccc3N2)OC1c1c[nH]c2ccc(COc3ccccc3)cc12 (stereo unspecified)
inactive: [1] -22.4% | [2] 6.6% | [3] -1.55% | [4] 30.4% | [5] -15% | [6] -4.1%

C/C(=N/NC(N)=O)C1C2CC3C(C2Cl)C31 (stereo unspecified)
inactive: [1] 21.4% | [2] -15.3% | [3] -15.1% | [4] -30.6% | [5] 4.7% | [6] -2.4%

CN(C)C(=N)N
inactive: [1] -28.9% | [2] 6.3% | [3] -27.4% | [4] -21.6% | [5] -0.7% | [6] -18.4%

CC(N)C(C)(C)O (stereo unspecified)
inactive: [1] -2.1% | [2] -13.7% | [3] 1.7% | [4] -12.8% | [5] 6.2% | [6] 0.05%

COc1ccc2oc3c(ccc[n+]3C)c(=O)c2c1
inactive: [1] -22.9% | [2] -14.7% | [3] -12.1% | [4] 10.9% | [5] -2.9% | [6] -16.9%

Cc1cc(Cl)ccc1OC(=O)NC1CCCCC1
inactive: [1] -2.5% | [2] 24.4% | [3] -2.35% | [4] -13.5% | [5] 30.4% | [6] 30.4%

CCC(=O)OC1CCCCC1C1CCCCC1 (stereo unspecified)
inactive: [1] 1.55% | [2] -2.35% | [3] 8% | [4] -37.6% | [5] -3.45% | [6] -3.9%

CCc1cccc(CC)c1N(C(C)=O)C(C)=O
inactive: [1] 8.55% | [2] -1.3% | [3] -11.7% | [4] -8.85% | [5] 19.2% | [6] 3.2%

CC(=O)c1cc(C)c(C)cc1C
inactive: [1] -13.9% | [2] 7.6% | [3] -2.5% | [4] -12% | [5] 1.65% | [6] -12.5%

OC(c1cccc(Cl)c1)C(Cl)Cl (stereo unspecified)
inactive: [1] -2.55% | [2] -9.45% | [3] -22% | [4] -4.15% | [5] -14.5% | [6] 1.95%

CCOC(=O)C(C=Nc1ccc(S(N)(=O)=O)cc1)C(=O)OCC
inactive: [1] -8.15% | [2] 4.85% | [3] 12.1% | [4] -22.4% | [5] -1.1% | [6] -24.9%

O/N=C(\CC(O)(C(F)(F)F)C(F)(F)F)c1cccs1
inactive: [3] 45.6%
active: [1] 81% | [2] 76.9% | [4] 87.5% | [5] 75.8% | [6] 93.5%

CC(=O)NC(c1ccccc1)(c1ccccc1)c1ccccc1
inactive: [1] 12.1% | [2] 8.15% | [3] 14.8% | [4] 5.2% | [5] 31.1% | [6] 19.5%

CNN=C(C)C
inactive: [1] -2.15% | [2] 3.8% | [3] -3.4% | [4] -4.8% | [5] 2.5% | [6] -19.3%

CCCC(=O)C(N)CC(C)C (stereo unspecified)
inactive: [1] -8.2% | [2] 5.4% | [3] 10.6% | [4] 1.15% | [5] 2.45% | [6] -4.15%

CC(=O)CC(=O)Nc1ccccc1[N+](=O)[O-]
inactive: [1] -7.05% | [2] -24.4% | [3] -0.65% | [4] 15.9% | [5] 7.05% | [6] -9.65%

COC(=O)c1nc(N)nc(C(=O)OC)c1C(=O)c1ccncc1
inactive: [1] -12.2% | [2] -19.9% | [3] 0.1% | [4] -16.1% | [5] -24.9% | [6] -4.45%

[CH3][Sn]([CH3])([N](c1ccccn1)c1ccccn1)[N](c1ccccn1)c1ccccn1
inactive: [1] -8.85% | [2] 2.7% | [3] 17% | [4] -17.3% | [5] -1.65% | [6] -21.4%

CC(C)(C)C1CCC(=NO)CC1 (stereo unspecified)
inactive: [1] 23.1% | [2] 16.1% | [3] 16.5% | [4] 18.3% | [5] 14.3% | [6] 23.8%

Nc1cccc2c1CCC=C2
inactive: [1] -0.05% | [2] -6.5% | [3] -3.55% | [4] -6% | [5] 7.6% | [6] -1.9%

CCOC(=O)C(CCCN=C(N)NC(=O)OCc1ccccc1)NC(=O)C(C(C)C)N1C(=O)c2ccccc2C1=O (stereo unspecified)
inactive: [4] 52% | [5] 48.9%
active: [1] 93% | [2] 78.5% | [3] 96.2% | [6] 96%

O=c1cc(-c2ccc(O)cc2)oc2cc(O)cc(O)c12
inactive: [1] 5.85% | [2] -5.65% | [3] -8.45% | [4] -43.5% | [5] -20.9% | [6] -14.9%

CC(C#N)N(C)c1c([N+](=O)[O-])c(=O)n(C)c(=O)n1C (stereo unspecified)
inactive: [1] -5.85% | [2] -13.3% | [3] -5.4% | [4] -14.9% | [5] -2.7% | [6] -20.7%

NNS(=O)(=O)c1ccc(N)cc1
inactive: [1] 5.6% | [2] 1.3% | [3] -5.4% | [4] -35% | [5] 18.8% | [6] 5.15%

CC(C)(O)CC(O)(C(F)(F)F)C(F)(F)F
inactive: [1] 14.3% | [2] -0.95% | [3] -3.25% | [4] -20.3% | [5] 3.35% | [6] 1.9%

COc1ccc(-c2cn3c([nH]c(=O)c4cc(Br)ccc43)c2C#N)cc1
inactive: [1] 5.55% | [2] -5.3% | [3] -3.7% | [4] -5.25% | [5] 2.2% | [6] 16.1%

CC12CCC(=O)C=C1CCC1C2C(=O)CC2(C)C1CCC2(O)C(=O)Cn1cc(F)c(=O)[nH]c1=O (stereo unspecified)
inactive: [1] 12.1% | [2] 9.5% | [3] 32.8% | [4] 11.9% | [5] -1.25% | [6] 6.5%

CC(=O)N=Cc1ccccc1O
inactive: [1] -27.8% | [2] -16% | [3] -50.2% | [4] -77.7% | [5] -34.5% | [6] -20.7%

[N-]=[N+]=C(C(=O)N1CCCC1=O)S(=O)(=O)c1ccccc1
inactive: [1] -17.3% | [2] -12.4% | [3] -17.9% | [4] 5.45% | [5] -14.4% | [6] 2.45%

CN(C)CCC(CCN(C)C)=NO
inactive: [1] -37.2% | [2] -49.1% | [3] 3.4% | [4] 15.5% | [5] -31.4% | [6] -12.1%
